# In PubChem BioAssay AID1159580 (chemical genetic matrix, 2015):
# Values joined by “and” are separate entries in the source; they are usually repeats but may differ in a detail not shown here. Equal values may be shown once. The campaign covered roughly 5,500 compounds. About 2,000 (36%) were called active. Another 18% or so got no clear call; they are omitted. This is one part of the list. Values without a mark were called inactive. No stated cut-off is given here; in the data, active means normalized growth mostly below about 0.91 (no sharp cut-off); inconclusive means no clear call, values can overlap the other calls; inactive means mostly above about 0.92.
# Test: chemical genetic growth profiling, strain panel (AID 1159580);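 further: tested at 20 µM; growth read once vehicle control cultures reached saturation at 30 °C; 1 = growth at the plate median or of vehicle wells; lower values mean less growth of the strain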
# Details: S. cerevisiae deletion strains, growth OD
structure (smiles),measurement,setting,value
COc1c2occc2c(OC)c2c(=O)cc(C)oc12,normalized growth,"locus YAL021C, strain ccr4, hits give low values",0.992
same,normalized growth,"locus YAL026C, strain drs2, hits give low values",0.985
same,normalized growth,"locus YAL030W, strain snc1, hits give low values",0.992
same,normalized growth,"locus YBL061C, strain skt5, hits give low values",0.992
same,normalized growth,"locus YBR009C, strain hhf1, hits give low values",0.963
same,normalized growth,"locus YBR021W, strain FUR4, hits give low values",0.958
same,normalized growth,"locus YBR023C, strain chs3, hits give low values",0.97
same,normalized growth,"locus YBR171W, strain sec66, hits give low values",0.987
same,normalized growth,"locus YBR229C, strain ROT2, hits give low values",1.01
same,normalized growth,"locus YBR231C, strain swc5, hits give low values",0.944
same,normalized growth,"locus YBR279W, strain paf1, hits give low values",0.978
same,normalized growth,"locus YCL011C, strain gbp2, hits give low values",0.967
same,normalized growth,"locus YCL016C, strain dcc1, hits give low values",0.986
same,normalized growth,"locus YCL029C, strain bik1, hits give low values",0.998
same,normalized growth,"locus YCL061C, strain MRC1, hits give low values",0.995
same,normalized growth,"locus YCL069W, strain vba3, hits give low values",0.977
same,normalized growth,"locus YCR088W, strain abp1, hits give low values",0.991
same,normalized growth,"locus YDL005C, strain med2, hits give low values",0.989
same,normalized growth,"locus YDL035C, strain GPR1, hits give low values",1.05
same,normalized growth,"locus YDL040C, strain nat1, hits give low values",0.992
same,normalized growth,"locus YDL074C, strain BRE1, hits give low values",1.06
same,normalized growth,"locus YDL101C, strain DUN1, hits give low values",1.02
same,normalized growth,"locus YDL134C, strain PPH21, hits give low values",1.05
same,normalized growth,"locus YDL185W, strain tfp1, hits give low values",1.01
same,normalized growth,"locus YDL192W, strain arf1, hits give low values",1.01
same,normalized growth,"locus YDR001C, strain nth1, hits give low values",0.991
same,normalized growth,"locus YDR069C, strain doa4, hits give low values",0.985
same,normalized growth,"locus YDR101C, strain arx1, hits give low values",0.988
same,normalized growth,"locus YDR137W, strain rgp1, hits give low values",1.01
same,normalized growth,"locus YDR159W, strain sac3, hits give low values",0.97
same,normalized growth,"locus YDR162C, strain NBP2, hits give low values",1.02
same,normalized growth,"locus YDR195W, strain ref2",1.14
same,normalized growth,"locus YDR297W, strain sur2, hits give low values",0.979
same,normalized growth,"locus YDR318W, strain mcm21, hits give low values",1.01
same,normalized growth,"locus YDR334W, strain swr1, hits give low values",0.994
same,normalized growth,"locus YDR335W, strain msn5, hits give low values",0.987
same,normalized growth,"locus YDR388W, hits give low values",1
same,normalized growth,"locus YDR392W, strain spt3, hits give low values",0.734 (active)
same,normalized growth,"locus YDR502C, strain sam2, hits give low values",1.01
same,normalized growth,"locus YEL003W, strain gim4, hits give low values",0.938
same,normalized growth,"locus YEL037C, strain rad23, hits give low values",0.99
same,normalized growth,"locus YEL061C, strain CIN8 (second series), hits give low values",0.981
same,normalized growth,"locus YER015W, strain faa2, hits give low values",0.977
same,normalized growth,"locus YER016W, strain bim1, hits give low values",0.994
same,normalized growth,"locus YER110C, hits give low values",1
same,normalized growth,"locus YER111C, strain swi4, hits give low values",1
same,normalized growth,"locus YER155C, strain BEM2 (second series), hits give low values",0.881
same,normalized growth,"locus YER155C, strain BEM2, hits give low values",1
same,normalized growth,"locus YER167W, strain BCK2, hits give low values",1.01
same,normalized growth,"locus YFR010W, strain ubp6, hits give low values",0.986
same,normalized growth,"locus YGL078C, strain dbp3, hits give low values",1.01
same,normalized growth,"locus YGL086W, strain mad1, hits give low values",1
same,normalized growth,"locus YGL167C, strain pmr1, hits give low values",0.997
same,normalized growth,"locus YGL173C, strain kem1, hits give low values",0.977
same,normalized growth,"locus YGL227W, strain vid30, hits give low values",0.99
same,normalized growth,"locus YGL240W, strain doc1, hits give low values",0.955
same,normalized growth,"locus YGL248W, strain PDE1, hits give low values",1.04
same,normalized growth,"locus YGL253W, strain hxk2, hits give low values",0.958
same,normalized growth,"locus YGR135W, strain pre9, hits give low values",1
same,normalized growth,"locus YGR252W, strain gcn5, hits give low values",0.965
same,normalized growth,"locus YHR013C, strain ard1, hits give low values",0.975
same,normalized growth,"locus YHR027C, strain rpn1, hits give low values",0.987
same,normalized growth,"locus YHR030C, strain SLT2, hits give low values",1.02 and 0.987
same,normalized growth,"locus YHR079C, strain IRE1 (second series), hits give low values",1
same,normalized growth,"locus YHR079C, strain IRE1, hits give low values",0.996
same,normalized growth,"locus YHR094C, strain hxt1, hits give low values",1.01
same,normalized growth,"locus YHR129C, strain ARP1, hits give low values",1.01
same,normalized growth,"locus YHR142W, strain chs7, hits give low values",0.949
same,normalized growth,"locus YHR200W, strain rpn10, hits give low values",1.04
same,normalized growth,"locus YIL066C, strain RNR3, hits give low values",1.02
same,normalized growth,"locus YIL073C, strain SPO22, hits give low values",1.13
same,normalized growth,"locus YIL125W, strain kgd1, hits give low values",1.02
same,normalized growth,"locus YIR030C, strain dcg1, hits give low values",1.01
same,normalized growth,"locus YJL092W, strain hpr5, hits give low values",0.996
same,normalized growth,"locus YJL095W, strain BCK1 (second series), hits give low values",0.993
same,normalized growth,"locus YJL095W, strain BCK1, hits give low values",1.03 and 1
same,normalized growth,"locus YJL115W, strain asf1, hits give low values",0.996
same,normalized growth,"locus YJL129C, strain trk1, hits give low values",1.01
same,normalized growth,"locus YJL134W, strain LCB3, hits give low values",1.01
same,normalized growth,"locus YJL154C, strain vps35, hits give low values",0.995
same,normalized growth,"locus YJL164C, strain tpk1, hits give low values",0.965
same,normalized growth,"locus YJL166W, strain qcr8, hits give low values",0.945
same,normalized growth,"locus YJL168C, strain set2, hits give low values",1.01
same,normalized growth,"locus YJL187C, strain SWE1 (second series), hits give low values",1.02
same,normalized growth,"locus YJL187C, strain SWE1, hits give low values",0.99
same,normalized growth,"locus YJR043C, strain POL32, hits give low values",1.03
same,normalized growth,"locus YJR066W, strain TOR1, hits give low values",0.931
same,normalized growth,"locus YJR075W, strain HOC1, hits give low values",1.03
same,normalized growth,"locus YKL009W, strain mrt4, hits give low values",0.991
same,normalized growth,"locus YKL068W, hits give low values",1.01
same,normalized growth,"locus YKL085W, strain MDH1 (second series), hits give low values",1.01
same,normalized growth,"locus YKL085W, strain MDH1, hits give low values",1.01
same,normalized growth,"locus YKL160W, strain elf1, hits give low values",0.963
same,normalized growth,"locus YKR001C, strain vps1, hits give low values",1.02
same,normalized growth,"locus YKR026C, strain gcn3, hits give low values",0.995
same,normalized growth,"locus YKR091W, strain srl3, hits give low values",0.998
same,normalized growth,"locus YLL001W, strain dnm1, hits give low values",0.949
same,normalized growth,"locus YLL026W, hits give low values",0.999
same,normalized growth,"locus YLL041C, strain sdh2, hits give low values",0.998
same,normalized growth,"locus YLR027C, strain aat2, hits give low values",0.99
same,normalized growth,"locus YLR039C, strain RIC1, hits give low values",1.18
same,normalized growth,"locus YLR058C, strain SHM2, hits give low values",1.01
same,normalized growth,"locus YLR102C, strain apc9, hits give low values",1.01
same,normalized growth,"locus YLR113W, strain HOG1, hits give low values",1.07
same,normalized growth,"locus YLR221C, strain rsa3, hits give low values",0.963
same,normalized growth,"locus YLR258W, strain gsy2, hits give low values",0.943
same,normalized growth,"locus YLR262C, strain YPT6 (second series), hits give low values",0.985
same,normalized growth,"locus YLR268W, strain sec22, hits give low values",0.999
same,normalized growth,"locus YLR320W, strain mms22, hits give low values",0.941
same,normalized growth,"locus YLR342W, strain FKS1, hits give low values",0.994
same,normalized growth,"locus YLR357W, strain rsc2, hits give low values",1.01
same,normalized growth,"locus YLR370C, strain arc18, hits give low values",0.996
same,normalized growth,"locus YLR371W, strain rom2, hits give low values",1.02
same,normalized growth,"locus YLR384C, strain iki3, hits give low values",0.986
same,normalized growth,"locus YLR418C, strain cdc73, hits give low values",1.04
same,normalized growth,"locus YML016C, strain PPZ1, hits give low values",1.01
same,normalized growth,"locus YML032C, strain rad52, hits give low values",1
same,normalized growth,"locus YML120C, strain ndi1, hits give low values",0.972
same,normalized growth,"locus YML124C, strain tub3, hits give low values",0.999
same,normalized growth,"locus YMR058W, strain fet3, hits give low values",0.975
same,normalized growth,"locus YMR078C, strain ctf18, hits give low values",1.02
same,normalized growth,"locus YMR125W, strain sto1, hits give low values",1.04
same,normalized growth,"locus YMR129W, hits give low values",1
same,normalized growth,"locus YMR205C, strain PFK2, hits give low values",0.985
same,normalized growth,"locus YMR223W, strain ubp8, hits give low values",0.992
same,normalized growth,"locus YMR231W, strain pep5, hits give low values",0.999
same,normalized growth,"locus YMR307W, strain GAS1, hits give low values",1.17
same,normalized growth,"locus YNL067W, strain RPL9B, hits give low values",0.986
same,normalized growth,"locus YNL071W, strain lat1, hits give low values",0.912 (active)
same,normalized growth,"locus YNL128W, strain TEP1, hits give low values",1.02
same,normalized growth,"locus YNL153C, strain GIM3, hits give low values",1
same,normalized growth,"locus YNL183C, strain NPR1, hits give low values",0.949
same,normalized growth,"locus YNL209W, strain ssb2, hits give low values",0.977
same,normalized growth,"locus YNL233W, strain BNI4, hits give low values",1.03
same,normalized growth,"locus YNL248C, strain rpa49, hits give low values",0.989
same,normalized growth,"locus YNL250W, strain rad50, hits give low values",1.05
same,normalized growth,"locus YNL271C, strain bni1, hits give low values",1.01
same,normalized growth,"locus YNL298W, strain CLA4, hits give low values",1.02
same,normalized growth,"locus YNL307C, strain MCK1, hits give low values",1
same,normalized growth,"locus YNL322C, strain KRE1 (second series), hits give low values",0.998
same,normalized growth,"locus YNR049C, strain mso1, hits give low values",1
same,normalized growth,"locus YNR052C, strain pop2, hits give low values",1.01
same,normalized growth,"locus YOL012C, strain htz1",1.05
same,normalized growth,"locus YOL147C, strain pex11, hits give low values",1.01
same,normalized growth,"locus YOR001W, strain rrp6, hits give low values",0.946
same,normalized growth,"locus YOR061W, strain CKA2, hits give low values",1.02
same,normalized growth,"locus YOR069W, strain VPS5, hits give low values",1
same,normalized growth,"locus YOR070C, strain gyp1, hits give low values",0.988
same,normalized growth,"locus YOR080W, strain dia2, hits give low values",0.987
same,normalized growth,"locus YOR083W, strain WHI5, hits give low values",0.942
same,normalized growth,"locus YOR106W, strain vam3, hits give low values",0.966
same,normalized growth,"locus YOR136W, strain idh2, hits give low values",1.02
same,normalized growth,"locus YOR144C, strain elg1, hits give low values",1.01
same,normalized growth,"locus YOR184W, strain ser1, hits give low values",1.02
same,normalized growth,"locus YOR231W, strain MKK1, hits give low values",0.997
same,normalized growth,"locus YOR265W, strain rbl2, hits give low values",0.989
same,normalized growth,"locus YOR270C, strain vph1, hits give low values",0.839
same,normalized growth,"locus YOR290C, strain snf2, hits give low values",0.958
same,normalized growth,"locus YOR316C, strain cot1, hits give low values",1.03
same,normalized growth,"locus YPL051W, strain arl3, hits give low values",0.972
same,normalized growth,"locus YPL078C, strain atp4, hits give low values",0.951
same,normalized growth,"locus YPL106C, strain sse1, hits give low values",0.961
same,normalized growth,"locus YPL240C, strain hsp82, hits give low values",0.989
same,normalized growth,"locus YPL241C, strain CIN2, hits give low values",1.01
same,normalized growth,"locus YPL256C, strain CLN2, hits give low values",1.03
same,normalized growth,"locus YPR119W, strain clb2, hits give low values",1.01
same,normalized growth,"locus YPR141C, strain kar3, hits give low values",1.01
same,normalized growth,"locus YPR163C, strain tif3, hits give low values",0.992
same,normalized growth,"locus YPR167C, strain met16, hits give low values",1.02
same,normalized growth,"strain wtn01, hits give low values",0.999
